The record followed here is ChEMBL document CHEMBL3988442, “University of Dundee, Small-Polar-MMV Screening Library” (2021).

Set-up in all cases: scale not given: direction of the effect not stated beside the values
Assay [1] deals with Protein translocase subunit SecA (Escherichia coli (strain K12)) (UniProt P10408). The assay can be described thus: Assay to Identify E. coli SecA ATPase Inhibitors. To be noted: 30 µM. In kind it is functional.
For assay [2], the target named is T1, Ubiquitin-activating enzyme e1, putative (Leishmania donovani (strain BPK282A1)) (UniProt E9BSI1).
T1 sequence (whole entry): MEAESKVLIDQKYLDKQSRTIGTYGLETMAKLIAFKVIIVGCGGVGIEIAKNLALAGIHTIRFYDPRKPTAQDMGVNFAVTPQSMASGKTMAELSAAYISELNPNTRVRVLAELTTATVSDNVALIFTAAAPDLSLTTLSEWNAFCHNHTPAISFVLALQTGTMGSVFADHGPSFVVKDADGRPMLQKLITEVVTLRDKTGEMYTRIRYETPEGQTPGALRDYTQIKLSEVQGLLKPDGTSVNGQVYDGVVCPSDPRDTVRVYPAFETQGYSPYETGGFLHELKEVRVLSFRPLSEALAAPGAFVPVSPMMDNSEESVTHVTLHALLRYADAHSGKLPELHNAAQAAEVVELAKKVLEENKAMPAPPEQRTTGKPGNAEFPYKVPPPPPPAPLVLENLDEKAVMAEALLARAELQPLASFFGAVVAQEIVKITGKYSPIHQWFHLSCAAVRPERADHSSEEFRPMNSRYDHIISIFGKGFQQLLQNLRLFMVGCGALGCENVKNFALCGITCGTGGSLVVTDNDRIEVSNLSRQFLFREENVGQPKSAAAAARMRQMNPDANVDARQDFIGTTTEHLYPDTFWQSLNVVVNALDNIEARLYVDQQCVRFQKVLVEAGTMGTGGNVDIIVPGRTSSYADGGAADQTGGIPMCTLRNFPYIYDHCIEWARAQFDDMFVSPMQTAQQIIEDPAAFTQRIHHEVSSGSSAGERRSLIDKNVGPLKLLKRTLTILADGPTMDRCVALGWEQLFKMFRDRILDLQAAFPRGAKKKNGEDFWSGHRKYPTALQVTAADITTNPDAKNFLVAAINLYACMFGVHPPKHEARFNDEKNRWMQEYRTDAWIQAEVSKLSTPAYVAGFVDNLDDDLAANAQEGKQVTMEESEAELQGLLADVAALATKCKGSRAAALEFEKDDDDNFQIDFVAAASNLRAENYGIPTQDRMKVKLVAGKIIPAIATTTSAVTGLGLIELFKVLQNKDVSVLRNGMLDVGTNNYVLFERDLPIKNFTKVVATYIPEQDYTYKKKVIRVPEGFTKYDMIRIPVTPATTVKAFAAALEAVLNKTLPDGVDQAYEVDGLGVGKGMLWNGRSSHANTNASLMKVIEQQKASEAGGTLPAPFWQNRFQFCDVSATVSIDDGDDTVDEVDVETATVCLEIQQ
The assay can be described thus: Leishmania donovani Ubiquitin Activating Enzyme (LdE1). The format is functional. To be noted: 30 µM.

The target of assay [3] is Sialic acid-binding Ig-like lectin 9 (Homo sapiens) (UniProt Q9Y336). The assay can be described thus: Hs-Siglec9 ALPHAscreen SOP 20170721. To be noted: 10 µM. In general terms: Alpha assays give light when donor and acceptor beads are brought close together.
Chain of Sialic acid-binding Ig-like lectin 9 (Homo sapiens) (Q9Y336 whole entry): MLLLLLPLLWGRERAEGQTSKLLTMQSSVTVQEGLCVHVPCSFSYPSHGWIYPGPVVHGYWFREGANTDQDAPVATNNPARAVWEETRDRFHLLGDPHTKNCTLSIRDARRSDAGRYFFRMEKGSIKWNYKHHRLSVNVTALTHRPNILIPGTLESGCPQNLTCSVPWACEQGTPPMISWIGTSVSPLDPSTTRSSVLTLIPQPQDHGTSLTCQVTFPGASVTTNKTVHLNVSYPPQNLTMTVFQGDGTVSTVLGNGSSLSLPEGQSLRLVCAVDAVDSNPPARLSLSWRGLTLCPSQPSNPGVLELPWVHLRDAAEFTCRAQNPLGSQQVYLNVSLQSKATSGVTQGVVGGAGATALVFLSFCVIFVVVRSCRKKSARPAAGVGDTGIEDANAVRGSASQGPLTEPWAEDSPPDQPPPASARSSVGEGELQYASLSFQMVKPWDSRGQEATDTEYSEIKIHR
A further assay has as its system Trypanosoma cruzi. Put plainly: Trypanosoma cruzi phosphomannomutase and mannose-1-phosphate guanylyltransferase assay. In kind it is functional. To be noted: 10 µM.
Assay [4] has as its target T2, Arginase-2, mitochondrial (Homo sapiens) (UniProt P78540).
T2 sequence (whole entry): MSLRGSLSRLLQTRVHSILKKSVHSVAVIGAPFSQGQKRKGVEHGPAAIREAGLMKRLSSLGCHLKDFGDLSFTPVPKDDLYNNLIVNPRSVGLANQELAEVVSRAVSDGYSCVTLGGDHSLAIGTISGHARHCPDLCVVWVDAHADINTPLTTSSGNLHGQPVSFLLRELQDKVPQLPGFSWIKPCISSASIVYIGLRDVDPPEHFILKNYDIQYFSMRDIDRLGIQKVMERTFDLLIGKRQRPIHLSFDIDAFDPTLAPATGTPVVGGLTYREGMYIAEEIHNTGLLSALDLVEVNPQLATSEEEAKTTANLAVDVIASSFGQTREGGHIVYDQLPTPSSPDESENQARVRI
Put plainly: in vitro enzyme assay to detect the production of urea directly proportional to the activity of Arginase II. Further: in the data most compounds retested in dose-response had high values. In kind it is functional. To be noted: 33.3 µM.

The target in assay [5] is T3, Proteasome subunit beta (Trypanosoma cruzi) (UniProt O96673).
T3 sequence (whole entry): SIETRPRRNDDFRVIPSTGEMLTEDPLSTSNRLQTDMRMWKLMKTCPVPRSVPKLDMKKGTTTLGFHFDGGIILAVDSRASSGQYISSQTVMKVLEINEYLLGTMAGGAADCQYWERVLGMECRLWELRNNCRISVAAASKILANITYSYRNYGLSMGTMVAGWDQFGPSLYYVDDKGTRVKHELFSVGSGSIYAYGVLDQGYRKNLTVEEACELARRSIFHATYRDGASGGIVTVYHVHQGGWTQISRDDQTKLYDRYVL
Put plainly: Trypanosoma cruzi proteasome chymotrypsin-like activity (TcProtChymo) assay. Further: in the data most compounds retested in dose-response had high values. In kind it is functional. To be noted: 9.37 µM.

Another assay is filed under the species Homo sapiens. The assay can be described thus: To identify inhibition of the IFN signalling (Jak-Stat) pathway via expression of an eGFP reporter gene under the control of an IFN-stimulated response element (ISRE) containing MxA promoter. In kind it is functional. To be noted: 30 µM.
Assay [6] concerns the target T4, Tyrosyl-tRNA synthetase, putative (Trypanosoma cruzi (strain CL Brener)) (UniProt Q4DSP6).
T4 sequence (whole entry): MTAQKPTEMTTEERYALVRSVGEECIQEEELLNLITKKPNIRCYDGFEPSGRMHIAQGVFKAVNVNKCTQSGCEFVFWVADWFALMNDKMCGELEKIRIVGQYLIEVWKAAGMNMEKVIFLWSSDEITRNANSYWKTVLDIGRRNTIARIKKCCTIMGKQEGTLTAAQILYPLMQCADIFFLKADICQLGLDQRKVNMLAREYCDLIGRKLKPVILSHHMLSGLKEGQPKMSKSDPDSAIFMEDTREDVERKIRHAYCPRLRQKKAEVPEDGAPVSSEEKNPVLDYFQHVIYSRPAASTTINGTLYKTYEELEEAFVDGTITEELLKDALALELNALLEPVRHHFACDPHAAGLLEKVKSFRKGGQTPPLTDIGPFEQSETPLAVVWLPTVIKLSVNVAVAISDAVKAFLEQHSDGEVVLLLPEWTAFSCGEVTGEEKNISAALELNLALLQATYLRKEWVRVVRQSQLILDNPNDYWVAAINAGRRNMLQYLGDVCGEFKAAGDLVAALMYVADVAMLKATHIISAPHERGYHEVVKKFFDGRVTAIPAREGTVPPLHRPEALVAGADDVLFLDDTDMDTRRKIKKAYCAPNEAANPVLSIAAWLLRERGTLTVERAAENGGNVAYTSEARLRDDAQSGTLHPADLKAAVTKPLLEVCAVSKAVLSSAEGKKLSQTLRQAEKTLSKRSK
Put plainly: Trypanosoma cruzi tyrosyl tRNA synthetase (TcYRS) _High Tyrosine SOP. Further: in the data most compounds retested in dose-response had high values. To be noted: 30 µM. In kind it is functional.

Assay [7] deals with T4, Tyrosyl-tRNA synthetase, putative (Trypanosoma cruzi (strain CL Brener)). The assay can be described thus: Trypanosoma cruzi tyrosyl tRNA synthetase (TcYRS) SOP. In kind it is functional. To be noted: 30 µM.
Assay [8] addresses Chromo domain-containing protein 1 (Saccharomyces cerevisiae (strain ATCC 204508 / S288c) (Baker's yeast)) (UniProt P32657). Put plainly: ScCHD-1 Enzyme Inhibition Assay. Further: in the data most compounds retested in dose-response had high values. In kind it is functional. To be noted: 30 µM.

The structures appear in SMILES notation. For some assays here: Entries with a potency or affinity are not part of this list.

Chain of Chromo domain-containing protein 1 (Saccharomyces cerevisiae (strain ATCC 204508 / S288c) (Baker's yeast)) (P32657 whole entry, the tested form may be a part): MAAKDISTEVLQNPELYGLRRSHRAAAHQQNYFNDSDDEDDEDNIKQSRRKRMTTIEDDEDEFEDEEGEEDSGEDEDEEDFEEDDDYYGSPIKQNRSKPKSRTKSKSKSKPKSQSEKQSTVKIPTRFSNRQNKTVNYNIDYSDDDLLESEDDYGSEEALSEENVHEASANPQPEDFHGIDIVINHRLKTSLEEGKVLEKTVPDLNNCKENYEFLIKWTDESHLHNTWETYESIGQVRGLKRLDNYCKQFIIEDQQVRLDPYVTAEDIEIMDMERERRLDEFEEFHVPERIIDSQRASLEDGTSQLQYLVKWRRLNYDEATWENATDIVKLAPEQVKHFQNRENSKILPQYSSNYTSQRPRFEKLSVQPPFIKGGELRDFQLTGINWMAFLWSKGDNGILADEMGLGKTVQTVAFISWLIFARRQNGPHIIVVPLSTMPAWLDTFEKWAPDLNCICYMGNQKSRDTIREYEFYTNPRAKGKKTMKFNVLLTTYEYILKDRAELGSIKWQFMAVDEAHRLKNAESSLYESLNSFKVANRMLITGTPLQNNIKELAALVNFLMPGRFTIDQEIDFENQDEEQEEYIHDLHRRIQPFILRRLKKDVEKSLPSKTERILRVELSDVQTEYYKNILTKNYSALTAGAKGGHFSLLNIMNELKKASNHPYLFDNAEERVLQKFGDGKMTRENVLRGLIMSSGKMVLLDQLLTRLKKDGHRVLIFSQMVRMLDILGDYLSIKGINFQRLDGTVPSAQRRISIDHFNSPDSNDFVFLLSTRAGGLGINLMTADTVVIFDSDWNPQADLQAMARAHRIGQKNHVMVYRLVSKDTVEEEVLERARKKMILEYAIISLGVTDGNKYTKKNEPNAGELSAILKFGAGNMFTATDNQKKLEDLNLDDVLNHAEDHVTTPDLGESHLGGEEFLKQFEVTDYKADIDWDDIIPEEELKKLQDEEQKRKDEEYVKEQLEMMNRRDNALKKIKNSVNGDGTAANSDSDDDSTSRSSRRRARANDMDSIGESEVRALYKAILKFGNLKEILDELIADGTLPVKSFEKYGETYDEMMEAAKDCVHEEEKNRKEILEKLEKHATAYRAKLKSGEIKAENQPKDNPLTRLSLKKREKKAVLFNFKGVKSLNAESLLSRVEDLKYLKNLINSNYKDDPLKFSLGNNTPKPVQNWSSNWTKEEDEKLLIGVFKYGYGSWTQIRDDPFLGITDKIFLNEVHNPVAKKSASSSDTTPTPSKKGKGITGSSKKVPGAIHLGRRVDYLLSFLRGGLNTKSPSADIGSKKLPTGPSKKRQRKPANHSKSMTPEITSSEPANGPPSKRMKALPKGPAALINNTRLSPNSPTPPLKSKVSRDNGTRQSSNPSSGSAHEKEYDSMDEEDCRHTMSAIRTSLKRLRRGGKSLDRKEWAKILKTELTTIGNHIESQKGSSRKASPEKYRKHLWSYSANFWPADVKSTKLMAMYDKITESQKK
Chain of Protein translocase subunit SecA (Escherichia coli (strain K12)) (P10408 whole entry): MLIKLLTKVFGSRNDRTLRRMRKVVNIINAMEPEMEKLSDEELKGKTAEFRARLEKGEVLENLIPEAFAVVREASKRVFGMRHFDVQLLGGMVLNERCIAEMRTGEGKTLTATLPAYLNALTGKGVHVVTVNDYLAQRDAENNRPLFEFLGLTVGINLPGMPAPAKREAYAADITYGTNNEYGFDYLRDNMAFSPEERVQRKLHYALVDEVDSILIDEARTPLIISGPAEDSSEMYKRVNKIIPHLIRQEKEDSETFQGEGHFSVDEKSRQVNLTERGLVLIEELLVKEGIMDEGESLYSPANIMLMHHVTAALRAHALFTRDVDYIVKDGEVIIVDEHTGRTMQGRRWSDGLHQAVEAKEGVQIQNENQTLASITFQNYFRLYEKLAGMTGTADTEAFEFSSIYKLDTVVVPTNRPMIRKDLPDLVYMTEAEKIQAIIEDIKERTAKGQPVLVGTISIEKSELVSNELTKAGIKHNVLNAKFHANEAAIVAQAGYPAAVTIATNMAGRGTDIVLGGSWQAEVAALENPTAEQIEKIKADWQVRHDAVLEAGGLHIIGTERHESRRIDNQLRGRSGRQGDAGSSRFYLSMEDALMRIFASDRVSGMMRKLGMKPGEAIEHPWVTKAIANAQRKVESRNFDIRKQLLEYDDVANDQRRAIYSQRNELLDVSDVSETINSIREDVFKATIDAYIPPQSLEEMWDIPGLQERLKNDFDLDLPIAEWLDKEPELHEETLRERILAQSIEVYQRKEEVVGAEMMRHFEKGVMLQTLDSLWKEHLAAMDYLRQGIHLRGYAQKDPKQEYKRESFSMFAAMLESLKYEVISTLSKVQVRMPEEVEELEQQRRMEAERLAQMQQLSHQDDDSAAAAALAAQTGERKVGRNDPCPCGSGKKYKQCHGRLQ

As to `CCN(Cc1cccc2c1OCO2)C(=O)NC1CC1`, the Percent Effect was -0.28% in assay [1]; 13% in [2]; 9.18% in assay [3]; 1.68% with Trypanosoma cruzi; -7.17% in assay [4]; 1.75% in assay [5]. Further, the Percent Effect in the assay listed under Homo sapiens was 3.66%; in assay [6], 3.92%; in assay [7], 28.2%; in assay [8], -7.71%.

For the compound `Cc1nn(C)cc1-c1cc(C(F)(F)F)c2c(C)nn(CC(=O)O)c2n1`, the Percent Effect is 0.552% in [1]; 14.7% in assay [2]; -7.53% in assay [3]; -2.56% in the assay on Trypanosoma cruzi; -0.885% in [4]; 7.72% in assay [5]. Moreover, the Percent Effect was 24.1% in the assay filed under Homo sapiens, -1.06% in assay [6], 0% in [7] and -17.3% in assay [8].

As to `Cc1nc(CNC(=O)NCC(O)c2ccc(F)cc2F)cs1` (stereo not given), the Percent Effect in assay [1] is 0.239%; in assay [2] it was 13.3%; in assay [3], -2.61%; with Trypanosoma cruzi, -4.62%; in [4] it was 2.22%; in [5], 9.75%. Moreover, the Percent Effect was -4.09% in the assay filed under Homo sapiens, 8.95% in assay [6], 15.4% in assay [7] and -9.8% in assay [8].

`COCC(=O)N1CCC(c2nccnc2Oc2cccnc2C)CC1`: the Percent Effect in [1] is 0.43%; in assay [2] it was 14.7%; in assay [3] it was -6.2%; in the assay with Trypanosoma cruzi it was -3.35%; in assay [4], 4.87%; in [5] it was 15.6%. In addition, the Percent Effect in the assay listed under Homo sapiens is -0.132%; in assay [6], 0%; in assay [7], 7.5%; in assay [8], -22.1%.

In the case of `CCc1nc(CN2CCCN(C(=O)COCC3CC3)CC2)cs1`, the Percent Effect in [1] was -1.44%; in assay [2], 12.8%; in [3], -6.97%; in the assay with Trypanosoma cruzi, -0.282%; in assay [4] it was 0.82%; in assay [5], 9.64%. Also, the Percent Effect in the assay listed under Homo sapiens is 6.06%; in assay [6], 11%; in assay [7] it was 22.9%; in assay [8], -6.08%.

Take `CCN1CCC2(CCC(=O)N2Cc2cccc(C)n2)CC1`: the Percent Effect is -2.48% in [1]; 9.09% in assay [2]; -0.0986% in [3]; -0.188% in the assay on Trypanosoma cruzi; 0.457% in assay [4]; 2.49% in assay [5]. The Percent Effect was -13.7% in the assay listed under Homo sapiens, 7.73% in [6], 15% in assay [7] and -11.3% in assay [8].

As to `CCC(CC)C(=O)N1CCC2(C1)CN(c1ccccc1)C(=O)CN2C` (stereo not given), the Percent Effect is -1.78% in [1]; 3.9% in assay [2]; -5.2% in assay [3]; -8.08% with Trypanosoma cruzi; 4.86% in assay [4]; 14.7% in [5]. Further, the Percent Effect was -19.6% in the assay filed under Homo sapiens, 5.79% in assay [6], 0% in [7] and -2.51% in assay [8].

For the compound `O=C1CC(c2cccc(O)c2)c2sc(C(=O)O)c(-c3ccccc3)c2N1` (stereo not given), the Percent Effect in [1] is 7.88%; in assay [2] it was -10.8%; in assay [3], -0.96%; in the assay with Trypanosoma cruzi it was -8.24%; in [4] it was -10.1%; in assay [5], 13%. In addition, the Percent Effect is 31.3% in the assay filed under Homo sapiens, -9.04% in assay [6], -2.44% in assay [7] and -0.195% in assay [8].

On to `Cc1nc(C)n(CC2CN(CCOc3ccccc3F)CCO2)n1` (stereo not given), for which the Percent Effect is -2.06% in assay [1]; 5.33% in assay [2]; -0.849% in [3]; 0.803% in the assay on Trypanosoma cruzi; -2.66% in [4]; -2.97% in assay [5]. The Percent Effect in the assay filed under Homo sapiens is 9.21%; in [6] it was -1.58%; in [7], 0%; in assay [8], -2.97%.

In the case of `Cc1cc(C)n(CC2CCCCN2CCCS(N)(=O)=O)n1` (stereo not given), the Percent Effect was 1.22% in assay [1]; 18.7% in [2]; -2.13% in [3]; -2.01% in the assay with Trypanosoma cruzi; 4.88% in [4]; 12.8% in assay [5]. Moreover, the Percent Effect in the assay filed under Homo sapiens is 8.38%; in assay [6], -0.526%; in assay [7] it was 7.69%; in assay [8], -8.39%.

For the compound `CCCn1[nH]cc/c1=N\C(=O)CN1CCOC(Cn2cc(C)cn2)C1` (stereo not given), the Percent Effect is -8.16% in [1]; 5.33% in assay [2]; 3.2% in [3]; 3.61% in the assay on Trypanosoma cruzi; 0.444% in assay [4]; 5.85% in [5]. The Percent Effect was -3.75% in the assay filed under Homo sapiens, 2.63% in assay [6], 7.69% in assay [7] and -5.89% in assay [8].
